Experimental findings from the supplement of paper PMC11732987, “Enantioselective OTUD7B fragment discovery through chemoproteomics screening and high-throughput optimisation” (Communications Chemistry, 2025) are described below.

Unmarked numbers belong to inactive results.

Common to all, as to assay: log2 ratio of Biotin-Ahx-Ub-VS probe labelling (fragment/DMSO); higher = less target engagement (more negative = stronger competition), active = hit call of the paper (q ≤ 0.05, log2 ratio ≤ -1)
Holding throughout (conditions): compound concentration: 200 uM; treatment time: 3 h

One assay addresses T1, ALG13 (UniProt Q9NP73).
T1 sequence (whole entry): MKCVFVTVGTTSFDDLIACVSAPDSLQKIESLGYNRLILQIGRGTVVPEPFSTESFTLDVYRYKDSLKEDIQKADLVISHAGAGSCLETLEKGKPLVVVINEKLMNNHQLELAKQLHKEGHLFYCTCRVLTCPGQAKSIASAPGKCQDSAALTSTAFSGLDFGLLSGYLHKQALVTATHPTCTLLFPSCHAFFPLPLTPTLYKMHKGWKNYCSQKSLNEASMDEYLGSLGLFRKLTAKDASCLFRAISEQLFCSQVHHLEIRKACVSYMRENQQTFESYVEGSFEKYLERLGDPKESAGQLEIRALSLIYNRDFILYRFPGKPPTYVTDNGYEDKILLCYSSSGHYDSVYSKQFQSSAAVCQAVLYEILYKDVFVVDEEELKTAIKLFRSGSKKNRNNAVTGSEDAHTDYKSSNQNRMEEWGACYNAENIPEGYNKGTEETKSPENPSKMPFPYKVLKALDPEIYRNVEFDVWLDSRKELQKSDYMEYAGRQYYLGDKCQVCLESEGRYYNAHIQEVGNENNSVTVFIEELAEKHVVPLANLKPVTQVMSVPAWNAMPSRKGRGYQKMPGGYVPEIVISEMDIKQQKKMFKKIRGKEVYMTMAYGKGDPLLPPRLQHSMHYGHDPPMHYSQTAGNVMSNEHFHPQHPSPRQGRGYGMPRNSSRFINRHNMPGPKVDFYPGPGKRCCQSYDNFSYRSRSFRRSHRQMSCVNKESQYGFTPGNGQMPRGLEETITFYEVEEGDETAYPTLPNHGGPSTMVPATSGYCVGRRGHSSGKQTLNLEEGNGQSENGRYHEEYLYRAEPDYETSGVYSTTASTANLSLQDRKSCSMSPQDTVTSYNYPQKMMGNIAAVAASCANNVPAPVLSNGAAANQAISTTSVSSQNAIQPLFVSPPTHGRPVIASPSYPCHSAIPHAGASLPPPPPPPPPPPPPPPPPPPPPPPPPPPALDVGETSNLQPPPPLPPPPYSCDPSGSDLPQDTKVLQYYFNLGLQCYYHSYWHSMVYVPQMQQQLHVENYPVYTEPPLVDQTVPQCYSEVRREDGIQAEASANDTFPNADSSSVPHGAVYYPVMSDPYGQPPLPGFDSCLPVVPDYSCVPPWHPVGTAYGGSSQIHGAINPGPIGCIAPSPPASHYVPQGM
The gist of the method: (§1)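 Fragment (200 µM) or vehicle was incubated for 3 h with triplicate HEK293T lysate samples of 495 µg, which were then treated with Biotin-Ahx-Ub-VS at 0.5 µM final for 1 h. Labelled DUBs were enriched on NeutrAvidin, digested with LysC and trypsin, and analysed by diaPASEF LC-MS/MS. Values are average log2 fragment/vehicle ratios from an unpaired t-test on global-median-normalised Spectronaut label-free quantities, using proteins with ≥2 unique peptides.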

For a further assay, the target named is ATXN3 (UniProt P54252). The gist of the method:
as §1

The next assay addresses T2, BAP1 (UniProt Q92560).
T2 sequence (whole entry): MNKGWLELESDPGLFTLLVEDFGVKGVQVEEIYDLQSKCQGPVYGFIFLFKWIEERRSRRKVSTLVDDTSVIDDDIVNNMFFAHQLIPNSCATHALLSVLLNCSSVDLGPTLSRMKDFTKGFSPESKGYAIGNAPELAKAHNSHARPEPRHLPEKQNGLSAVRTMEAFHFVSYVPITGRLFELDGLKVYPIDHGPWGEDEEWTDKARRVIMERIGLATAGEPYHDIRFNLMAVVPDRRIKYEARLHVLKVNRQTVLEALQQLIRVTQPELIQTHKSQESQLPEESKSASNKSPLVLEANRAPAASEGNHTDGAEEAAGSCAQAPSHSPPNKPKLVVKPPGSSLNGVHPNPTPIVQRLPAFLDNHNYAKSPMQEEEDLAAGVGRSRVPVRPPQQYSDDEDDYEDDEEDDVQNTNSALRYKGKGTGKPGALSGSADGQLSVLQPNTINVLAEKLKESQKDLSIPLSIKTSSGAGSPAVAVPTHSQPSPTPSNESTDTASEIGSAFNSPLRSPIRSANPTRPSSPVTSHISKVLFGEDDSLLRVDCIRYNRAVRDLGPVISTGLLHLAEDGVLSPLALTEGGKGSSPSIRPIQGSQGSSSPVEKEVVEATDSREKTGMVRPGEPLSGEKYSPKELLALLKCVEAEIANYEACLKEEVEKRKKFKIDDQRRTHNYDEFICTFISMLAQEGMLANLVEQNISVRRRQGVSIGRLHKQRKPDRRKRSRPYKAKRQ
A digest of the protocol: as §1

A further assay addresses EIF3F (UniProt O00303). The gist of the method: as §1
The target in a further assay is EIF3H (UniProt O15372). A digest of the protocol: as §1
EIF3H, sequence (O15372 whole entry): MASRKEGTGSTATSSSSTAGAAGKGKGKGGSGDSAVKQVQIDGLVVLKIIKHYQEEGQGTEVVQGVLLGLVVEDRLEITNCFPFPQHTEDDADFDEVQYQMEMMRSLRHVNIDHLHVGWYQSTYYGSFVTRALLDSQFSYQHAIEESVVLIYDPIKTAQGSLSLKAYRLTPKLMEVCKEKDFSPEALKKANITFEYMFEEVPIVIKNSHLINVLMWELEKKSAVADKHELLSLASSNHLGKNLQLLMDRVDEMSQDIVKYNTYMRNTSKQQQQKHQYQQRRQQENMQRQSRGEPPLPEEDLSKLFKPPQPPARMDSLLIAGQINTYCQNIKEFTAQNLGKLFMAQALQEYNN
In a further assay the target is T3, FAM105A (UniProt Q9NUU6).
T3 sequence (whole entry): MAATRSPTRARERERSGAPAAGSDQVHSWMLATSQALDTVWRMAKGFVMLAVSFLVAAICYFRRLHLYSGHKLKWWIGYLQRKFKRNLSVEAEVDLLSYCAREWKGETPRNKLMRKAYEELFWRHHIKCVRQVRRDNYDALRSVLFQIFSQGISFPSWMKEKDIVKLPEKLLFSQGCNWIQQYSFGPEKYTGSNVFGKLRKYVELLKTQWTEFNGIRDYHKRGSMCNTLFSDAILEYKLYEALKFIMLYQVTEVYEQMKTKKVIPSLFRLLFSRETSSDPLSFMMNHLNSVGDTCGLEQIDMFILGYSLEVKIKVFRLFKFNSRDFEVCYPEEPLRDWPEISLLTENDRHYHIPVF
The gist of the method:
as §1

The target of a further assay is OTUB1 (UniProt Q96FW1). The gist of the method:
as §1

A further assay concerns the target T4, OTUD4 (UniProt Q01804).
T4 sequence (whole entry): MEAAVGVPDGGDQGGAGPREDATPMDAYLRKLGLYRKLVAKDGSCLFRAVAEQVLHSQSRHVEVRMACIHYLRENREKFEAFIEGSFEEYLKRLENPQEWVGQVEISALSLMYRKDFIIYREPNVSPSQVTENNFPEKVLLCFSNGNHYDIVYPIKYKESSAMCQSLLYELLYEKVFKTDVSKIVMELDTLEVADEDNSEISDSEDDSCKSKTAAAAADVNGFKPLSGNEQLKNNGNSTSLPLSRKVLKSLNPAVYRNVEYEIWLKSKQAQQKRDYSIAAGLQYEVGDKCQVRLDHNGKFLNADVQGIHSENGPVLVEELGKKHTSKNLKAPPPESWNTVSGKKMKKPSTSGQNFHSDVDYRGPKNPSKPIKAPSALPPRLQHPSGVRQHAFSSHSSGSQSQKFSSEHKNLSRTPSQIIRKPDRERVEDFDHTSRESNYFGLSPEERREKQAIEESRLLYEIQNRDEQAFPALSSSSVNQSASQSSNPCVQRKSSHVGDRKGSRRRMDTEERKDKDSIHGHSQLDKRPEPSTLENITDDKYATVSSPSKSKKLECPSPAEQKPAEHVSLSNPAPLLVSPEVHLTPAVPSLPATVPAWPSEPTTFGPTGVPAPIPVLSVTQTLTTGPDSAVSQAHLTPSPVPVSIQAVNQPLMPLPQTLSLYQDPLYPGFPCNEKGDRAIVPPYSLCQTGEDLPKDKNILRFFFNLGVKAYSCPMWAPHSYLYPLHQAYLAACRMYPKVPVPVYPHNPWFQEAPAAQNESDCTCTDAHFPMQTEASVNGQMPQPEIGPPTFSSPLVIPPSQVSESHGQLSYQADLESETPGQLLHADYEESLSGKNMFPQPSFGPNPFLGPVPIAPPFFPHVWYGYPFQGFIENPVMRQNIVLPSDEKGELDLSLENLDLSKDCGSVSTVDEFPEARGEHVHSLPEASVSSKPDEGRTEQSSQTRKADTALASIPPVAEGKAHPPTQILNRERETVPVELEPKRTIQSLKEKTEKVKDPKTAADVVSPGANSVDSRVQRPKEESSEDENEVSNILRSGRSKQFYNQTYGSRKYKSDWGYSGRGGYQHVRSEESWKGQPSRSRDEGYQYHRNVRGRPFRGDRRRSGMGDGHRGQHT
The gist of the method: as §1

The next assay concerns the target T5, OTUD5 (UniProt Q96G74).
T5 sequence (whole entry): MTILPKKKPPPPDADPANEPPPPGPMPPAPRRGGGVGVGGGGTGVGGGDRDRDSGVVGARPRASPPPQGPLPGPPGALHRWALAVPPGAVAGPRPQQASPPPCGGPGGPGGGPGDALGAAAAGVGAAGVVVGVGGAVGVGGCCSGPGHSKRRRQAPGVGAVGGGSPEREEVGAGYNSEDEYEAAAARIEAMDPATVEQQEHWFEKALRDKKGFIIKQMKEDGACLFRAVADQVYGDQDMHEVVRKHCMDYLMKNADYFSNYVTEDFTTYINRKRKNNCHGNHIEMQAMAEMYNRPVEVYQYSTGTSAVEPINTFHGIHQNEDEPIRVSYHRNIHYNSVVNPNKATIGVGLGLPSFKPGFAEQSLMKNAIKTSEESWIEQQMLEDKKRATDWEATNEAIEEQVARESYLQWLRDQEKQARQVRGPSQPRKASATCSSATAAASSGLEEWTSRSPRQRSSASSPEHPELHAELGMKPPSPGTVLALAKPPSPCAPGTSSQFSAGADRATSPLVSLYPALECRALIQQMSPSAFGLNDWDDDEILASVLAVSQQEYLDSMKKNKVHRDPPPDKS
The gist of the method: as §1

EIF3F, sequence (O00303 whole entry): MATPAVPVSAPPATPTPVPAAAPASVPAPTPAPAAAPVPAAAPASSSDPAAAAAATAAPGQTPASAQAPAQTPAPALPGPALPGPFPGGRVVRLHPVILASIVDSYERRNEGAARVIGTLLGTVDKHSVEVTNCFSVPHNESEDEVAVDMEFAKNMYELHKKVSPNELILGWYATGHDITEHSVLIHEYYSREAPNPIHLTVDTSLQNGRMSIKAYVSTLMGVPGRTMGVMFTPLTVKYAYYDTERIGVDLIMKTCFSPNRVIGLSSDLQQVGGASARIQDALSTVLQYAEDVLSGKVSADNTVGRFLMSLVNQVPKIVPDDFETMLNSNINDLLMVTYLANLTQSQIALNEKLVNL
ATXN3, sequence (P54252 whole entry): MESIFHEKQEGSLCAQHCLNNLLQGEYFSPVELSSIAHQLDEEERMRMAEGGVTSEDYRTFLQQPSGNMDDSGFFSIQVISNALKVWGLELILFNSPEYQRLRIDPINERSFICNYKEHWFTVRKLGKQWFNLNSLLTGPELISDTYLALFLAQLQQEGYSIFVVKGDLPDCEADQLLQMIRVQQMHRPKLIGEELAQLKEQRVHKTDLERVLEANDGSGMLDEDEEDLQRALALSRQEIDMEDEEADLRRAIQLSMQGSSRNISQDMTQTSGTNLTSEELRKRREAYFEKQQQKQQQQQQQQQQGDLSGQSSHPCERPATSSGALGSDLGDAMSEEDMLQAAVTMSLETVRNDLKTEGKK
OTUB1, sequence (Q96FW1 whole entry): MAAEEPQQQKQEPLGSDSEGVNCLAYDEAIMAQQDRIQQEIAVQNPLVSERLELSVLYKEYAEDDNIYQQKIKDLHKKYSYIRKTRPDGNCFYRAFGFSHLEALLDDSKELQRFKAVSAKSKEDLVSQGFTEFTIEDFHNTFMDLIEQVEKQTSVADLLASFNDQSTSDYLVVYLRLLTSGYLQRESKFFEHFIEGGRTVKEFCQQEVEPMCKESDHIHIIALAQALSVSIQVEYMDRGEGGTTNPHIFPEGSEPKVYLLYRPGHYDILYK

With `Cl.O=C(CCl)N1CC(c2ccc(Br)cn2)C1`, the “log2 ratio of Biotin-Ahx-Ub-VS probe labelling” value (shortened to “log2 ratio”) in the assay with ALG13 is 0.23; with ATXN3 it was -0.38; with BAP1, -1.49 (active); with EIF3F it was -0.158; with EIF3H, 0.134; with FAM105A, 0.0979. The “log2 ratio” value with OTUB1 is -0.157; in the assay with OTUD4, -0.553; in the assay with OTUD5 it was -0.45.

With `CCC(NC(=O)CCl)c1ccc(Cl)cc1` (stereo unspecified), the “log2 ratio” value is 0.101 in the assay with ALG13; -0.139 with ATXN3; -2.81 (active) with BAP1; -0.0176 with EIF3F; -0.0528 with EIF3H; 0.315 with FAM105A. In addition, the entries for the “log2 ratio” value with OTUB1, in the assay with OTUD4 and with OTUD5 were -0.267, -0.628 and -0.123, respectively.

With `CCN(Cc1ccc(C#N)cc1F)C(=O)CCl`, the “log2 ratio” value was 0.0792 in the assay with ALG13; -1.1 (active) with ATXN3; -0.691 in the assay with BAP1; -0.201 with EIF3F; 0.0146 with EIF3H; 0.124 with FAM105A. Moreover, the “log2 ratio” value is -0.377 with OTUB1, -0.686 with OTUD4 and -0.653 with OTUD5.

For the molecule `CN(Cc1nc2ccccc2[nH]1)C(=O)CCl.Cl`, the “log2 ratio” value was 0.0974 with ALG13; -0.483 with ATXN3; -0.482 with BAP1; -0.447 with EIF3F; 0.225 in the assay with EIF3H; -0.213 with FAM105A. In addition, the “log2 ratio” value with OTUB1 is -0.189; with OTUD4, 0.0195; with OTUD5, -0.483.
